High-throughput results: PubChem, National Center for Advancing Translational Sciences (NCATS)
Compounds with a hit are over-represented: about 15% of the library has one in this group of screens.
SARS PLpro yeast: SARS-CoV PLP inhibition in yeast | 0.19% of 330,000 active | S. cerevisiae expressing SARS-CoV PLpro, growth rescue | Potency, µM (doses to about 32.9 µM), actives largely listed as activators; calls by dose curve; further: nearly all actives have a fitted effect of over 55% in size
Sm TGR block: inhibitors of Schistosoma mansoni thioredoxin glutathione reductase; 3% of 360,000 active; Q962Y6; Potency, µM (doses to about 114 µM), hits mostly inhibitors; AID 485364; purified TGR, DTNB reduction, TNB absorbance 405 nm; further: nearly all actives have a fitted effect of over 60% in size
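TGR 20 nM + NADPH 100 uM (dispensed conc.), cpd preinc 15 min RT; start with NADPH (500 uM addition) then DTNB (15 mM addition). Kinetic TNB absorbance, 405 nm filter. Four-parameter Hill fit across titration.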
HCV inhibitor: HCV inhibition. Huh7.5.1 HCVcc-Cre infection, luciferase reporter, 44 h. 3.4% of 340,000 active. Potency, µM (top dose mostly 41.8 µM), usual class: inhibitors
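Compounds are dispensed onto cells plated 4 h earlier at 1,000 per well, with HCVcc-Cre virus (about 0.5 moi) added next. Following 44 h of culture, luminescent signal is measured for 15 sec after 15 min with substrate at room temperature.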
HCMV inh: inhibitors of human cytomegalovirus | HFF cells, HCMV-luciferase reporter, 72 h; stronger effect = lower value | activity change, negative = inhibition, % at 57.5 µM | 4.5% of 410,000 active; in the data active means activity change below about -60%; inconclusive means no clear call, values can overlap the other calls; inactive means above about -39%
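After 16 h attachment at 37C, HFF cells received test compound and HCMV-luciferase (1 PFU/cell); reporter luminescence read 72 h later, data normalized against buffer-only and known inhibitor Salinomycin.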
Pf growth 96h: P. falciparum growth inhibition at 96 hours; Potency, µM (series often up to 28.7 µM), hits mostly inhibitors; P. falciparum luciferase reporter growth, 96 h; 6.9% of 320,000 active
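Delayed-death screen, second-generation endpoint: infected erythrocytes, 2% hematocrit, 0.05% parasitemia final; 96 hours at 37 C, 5% CO2; luciferase detection reagent; luminescence decrease equals reduced growth.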
Pf growth 48h: inhibits P. falciparum growth in the first generation, 48 h; P. falciparum luciferase growth in erythrocytes, 48 h; Potency, µM (series often up to 28.7 µM), hits mostly inhibitors; 5.9% of 310,000 active; AID 504832
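Firefly luciferase activity from engineered P. falciparum reports growth; inhibitors lower the luminescent signal. Cultures contained 2% hematocrit erythrocytes at 0.1% final parasitemia.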
Hits are given with their value; n = inactive; u = inconclusive; x = no result shown; + = active, no number; ! = a repeat was not active. Unless noted, the call rests on the fitted dose curve; in most records, active means well fitted curve in the direction sought with a large enough effect; inconclusive means small, poorly fitted or top-dose-only effect, or another doubt; inactive means no such curve, though single readings can be large; an effect the other way counts as inactive or inconclusive.

SMILES | SARS PLpro yeast | Sm TGR block | HCV inhibitor | HCMV inh | Pf growth 96h | Pf growth 48h
Cc1ccc(C)c(NC(=O)C[n+]2ccccc2)c1 | n | n | n | n | u | n
COC(=O)c1ccc(Oc2nc(C(N)=O)cc(-c3ccccc3)n2)cc1 | n | n | n | n | n | x
CC(C)CC1NC(=O)N(CC(=O)N(C)C2CCCCC2)C1=O (centres undefined) | n | x | n | n | x | x
Cc1ccc(-n2c(C(C)C)nc3oc4ccccc4c(=O)c3c2=O)cc1 | n | n | n | n | n | n
CCN1CCN(c2ncc(C(=O)Nc3cc(Cl)ccc3OC)c3ccccc23)CC1 | n | n | u | n | n | u
CCCCN(C(=O)C1CC(=O)N(c2ccc(CC)cc2)C1)c1c(N)n(CCC)c(=O)[nH]c1=O (centres undefined) | n | n | n | n | n | n
COc1cc(NC(=O)c2ccc(S(=O)(=O)N(C)c3ccccc3)cc2)cc(OC)c1 | n | x | 11.2µM | -78.9 | x | x
COc1ccc(CCn2c(=N)c(C(=O)NCC3CCCO3)cc3c(=O)n4ccccc4nc32)cc1 (centres undefined) | n | n | n | -111.5 | 4.65µM | 4.65µM
CC(C)(C)OC(=O)N[C@@H](Cc1ccccc1)C(=O)N1CCC(C(=O)N[C@@H](Cc2c[nH]c3ccccc23)C(=O)O)CC1 | n | n | n | n | u | n
CC(=O)c1cccc(NC(=O)NNC(=O)CCC(=O)Nc2ccc(C)c(C)c2)c1 | n | n | n | n | n | n
COc1cccc(CN(c2ccc3c(c2)CCC3)S(=O)(=O)c2ccc(-n3cnnn3)c(OC)c2)c1 | n | n | n | n | u | u
O=C(NN=C(c1ccccc1)c1ccccn1)c1ccccc1 | n | x | 2.51µM | -97.7 | x | x
CCOC(=O)C1(CCOc2ccccc2)CCN(Cc2ccc(OC)c(COC)c2)CC1 | n | n | 11µM | n | n | n
CCOC(=O)C1(CCOc2ccccc2)CCN(Cc2ccc(O)c(OCC)c2)CC1 | n | 45µM | u | n | n | 15µM
O=S(=O)(c1ccc(Cl)c(NC(=S)N/N=C/c2ccc(O)cc2)c1)N1CCOCC1 | n | n | u | -82.6 | 3.29µM | n
Cc1cc(-c2ccc(C)c(S(=O)(=O)Nc3ccccc3C(F)(F)F)c2)on1 | x | n | x | n | x | x
Cc1nc(SCc2cccc(F)c2)c2oc3ccccc3c2n1 | n | n | n | n | u | 10µM
NC(=S)N/N=C/c1ccc2cccc(OCc3ccccc3)c2n1 | n | n | 11µM | -68 | u | 15µM
Cc1cc(N2C(=O)CCC2=O)n(-c2ccccc2)n1 | n | n | n | n | 10µM | n
CCOC(=O)c1cnc(SSc2ncc(C(=O)OCC)c(N)n2)nc1N | n | 50µM | u | n | u | n
CC(Oc1ccc(Cl)cc1Cl)C(=O)Nc1ccncc1 (centres undefined) | n | n | u | u | n | 10.4µM
COc1ccc(N2CCN(CCC(=O)c3ccc4ccccc4c3)CC2)cc1 | n | u | n | n | n | n
O=C1NC(=S)N(c2ccc(F)cc2)C(=O)/C1=C\c1ccoc1 | n | 32µM | n | x | u | n
Cc1ccc(O)c(C(CC(=O)NCc2cccnc2)c2ccccc2)c1 (centres undefined) | n | x | n | n | n | n
O=C(c1cccc(Cl)c1)N1CCN(Cc2ccc3c(c2)OCO3)CC1 | n | n | n | n | n | u
SMILES | SARS PLpro yeast | Sm TGR block | HCV inhibitor | HCMV inh | Pf growth 96h | Pf growth 48h
CC1(c2ccccc2)NC(=O)N(CC(=O)Nc2nnc(C3CC3)s2)C1=O (centres undefined) | n | n | n | n | n | n
Cc1ccc(-c2nnc(N3CCN(C(=O)CN4CCOCC4)CC3)c3ccccc23)cc1 | n | n | 10µM! | n | n | u
O=C1NC(=S)N(c2ccc(F)cc2)C(=O)/C1=C/c1ccco1 | n | 32µM | x | x | n | n
CC(C)(C)c1ccc(-n2ncc3c2CCCC3NC(=O)CCC2=NNC(=O)CC2)cc1 (centres undefined) | x | x | x | -75.5 | x | x
CC(C)(C)c1ccc(-n2ncc3c2CCCC3NC(=O)CCN2CCCCC2=O)cc1 (centres undefined) | n | n | u | -63.8 | n | u
COc1ccc(CCn2c(=N)c(C(=O)NC3CCCC3)cc3c(=O)n4cccc(C)c4nc32)cc1 | n | n | n | n | 0.522µM | 0.828µM
CCCCNC(=O)CN1C(=O)c2c(c3ccccc3n2C)C1c1ccc(OC)cc1 (centres undefined) | x | n | x | n | x | x
Cc1cc[n+](C2=C([O-])c3ccccc3C(=O)/C2=N\S(=O)(=O)c2cccs2)cc1C | n | n | 11µM | n | 3.3µM | 2.6µM
O=C(COc1ccc([N+](=O)[O-])cc1)N1CCC(c2nc3ccccc3s2)CC1 | x | u | x | -61.1 | x | x
CCOC(=O)c1sc(NC(=O)Nc2ccc(Cl)cc2)cc1C | n | n | u | u | u | 4.15µM
CCN(CC)S(=O)(=O)c1ccc2c(c1)N(CC(=O)Nc1c(C)cccc1C)C(=O)CO2 | x | n | x | n | x | x
CC[n+]1c(/C=C/N(C)c2ccccc2)n(-c2ccccc2)c2ccc(-c3nc4ccccc4s3)cc21 | n | n | 5.6µM | x | n | n
O=C(Cc1cc(=O)[nH][nH]1)N/N=C/c1cccc(Cl)c1Cl | n | n | n | -102.1! | u | u
CCOC(=O)C1CCCN(S(=O)(=O)c2cc3c4c(c2)CCC(=O)N4CCC3)C1 (centres undefined) | n | n | u | n | u | u
COc1ccc(OCC(=O)N2CCC(c3nc4ccccc4s3)CC2)cc1 | x | n | x | n | x | x
CCN(c1ccc2c(c1)OCO2)S(=O)(=O)c1cc(Br)cc2c1N(C(C)=O)CC2 | n | u | n | n | 9.3µM | u
O=C(O)c1nccnc1C(=O)Nc1ccc(S(=O)(=O)N2CCOCC2)cc1 | n | 25µM | n | n | u | n
Cn1c(=O)c2c(nc(CN3CCN(Cc4ccccc4)CC3)n2Cc2ccccc2)n(C)c1=O | n | n | n | x | u | u
Cc1ccc(N2C(=O)CC(Sc3nccc(C)n3)C2=O)cc1 (centres undefined) | n | u | n | n | n | n
O=C(Nc1cccc(Cl)c1)N1CCN2C(=O)c3ccccc3C12c1ccccc1 (centres undefined) | u | n | u | n | 10.4µM | 16.5µM
Cc1ccc(N(C)C(=O)c2ccc(CNc3c(N4CCC(C)CC4)c(=O)c3=O)cc2)cc1 | n | n | n | n | u | 9.3µM
O=c1cc(CN2CCNCC2)nc2sccn12 | n | u | n | n | n | n
COC(=O)c1ccc2c(c1)C(NC(C)=O)CCc1cc(OC)c(OC)c(OC)c1-2 (centres undefined) | x | x | n | -80.7 | x | x
Cc1nc2ccc(S(=O)(=O)N(C)CC(=O)Nc3ccc(Br)c(C)c3)cc2s1 | x | n | x | u | x | x
CCOC(=O)N1CCN(c2nnc(-c3ccc(C)cc3)c3ccccc23)CC1 | n | n | u | u | n | u
Cc1cc(=O)n2ccsc2n1 | n | n | n | n | 13µM | n
CCN1CCN(c2ncc(C(=O)N3CCCc4ccccc43)c3ccccc23)CC1 | n | n | u | n | 11.7µM | u
Cc1cccc(CNC(=O)c2cccc(NC(=O)N3CCSc4ncccc43)c2)c1 | x | n | x | + | x | x
